Screens: PubChem BioAssay, several laboratories
The list is not random: actives were taken first. Their share in the collection is about 2.1%.
BJeLR viability – MLPCN primary cell-based screen for lethality selective to Ras in HRASV12 cells; BJeLR (HRASV12) viability, CellTiter-Glo ATP luminescence, 48 h; inhibition, % (no concentration beside the values); 300,000 compounds, 0.17% hits; in the data active = inhibition above about 50%
MazEF act – activators of E. coli MazEF toxin-antitoxin RNase, primary screen, biochemical, fluorescence, uHTS; Endoribonuclease toxin MazF (Escherichia coli (strain K12)), P0AE70; FAM/BHQ RNA-DNA oligo cleavage fluorescence, 5 h; activation, % at 20 µM; 350,000 compounds, 0.32% hits; AID 504720, 2011; in the data active = activation above about 50%
DUSP3 inh – VHR1 phosphatase inhibitors, primary screen, biochemical, absorbance, uHTS; Dual specificity protein phosphatase 3 (Homo sapiens), P51452; recombinant VHR phosphatase, pNPP absorbance; inhibition, % at 13.3 µM; 290,000 compounds, 0.52% hits; AID 1654, 2009; in the data active = inhibition above about 50%
PfHsp40 yeast – rescue of yeast from PfHsp40 toxicity, primary screen, S. cerevisiae, ATP luminescence | growth rescue, % at 12.5 µM | AID 504582, 2011 | 340,000 compounds, 0.68% hits | S. cerevisiae expressing PfHsp40, growth rescue; in the data active = growth rescue above about 28%, passing the limit was not always enough;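 note: yeast W303a lacking pdr1 and pdr3 grown in galactose medium; growth measured after three days at 30 °C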
PrPC surface inh – inhibitors of human cell surface prion protein PrPC, primary screen, cell-based, TR-FRET; Major prion protein (Homo sapiens), P04156; TR-FRET read-out; inhibition, % at 13.8 µM; 370,000 compounds, 0.43% hits; AID 720596, 2013; in the data active = inhibition above about 24%; note: 0% = median of the test wells and 100% = reference compound wells
PrP 5UTR inh – inhibition of PrP 5' UTR reporter expression; cell-based PrP 5' UTR mRNA reporter, plate reader; inhibition, % (no concentration beside the values); 340,000 compounds, 0.35% hits; AID 488862, 2010; in the data active = inhibition above about 52%; note: 0 = median of the neutral control wells
PrPC TRFRET cf – confirmation of inhibitors of cell surface human prion protein, confirmation, cell-based, TR-FRET; shares compounds with PrPC surface inh; cell surface PrPC level; inhibition, % at 13.8 µM; 1,500 compounds, 65% hits; AID 743200, 2013; in the data active = inhibition above about 25%
LD9 cytotox – cytotoxicity in LD9 cells, cytotoxicity control for cell surface PrPc inhibitor project, cell-based, luminescence, high throughput | shares compounds with PrPC surface inh | luminescence viability | inhibition, % at 13.8 µM | 1,500 compounds, 29% hits | AID 743201, 2013; in the data active = inhibition above about 9.5%
* marks the source's active call; other numbers are inactive results; . = no result shown.

SMILES	BJeLR viability	MazEF act	DUSP3 inh	PfHsp40 yeast	PrPC surface inh	PrP 5UTR inh	PrPC TRFRET cf	LD9 cytotox
CCOC(=O)CSc1nc(CC)nc2ccccc12	-1.4	-6.2	17.4	-0.4	106.5*	-53.9	120.5*	-7.6
Cc1cccc2c(=O)c(-c3ccc4c(c3)OCO4)c(NC(=O)c3ccco3)oc12	-0.7	1.3	5.7	0.3	63.5*	-25.2	66.5*	-6.8
COc1ccc(C(=O)Nc2nc3c(s2)CCCC3)cc1S(=O)(=O)N1CCCc2ccccc21	20.8	-5.5	10.4	-0.3	28.1*	5.0	24.0	5.5
COc1cccc(OCc2cc(C(=O)N(Cc3nccn3C)C(C)C)no2)c1	0.1	-4.8	-1.9	-1.1	-2.6	0.8	.	.
COc1ccc(NC(=O)c2c(N)no[n+]2[O-])cc1	-3.6	-1.2	22.6	-0.5	26.1*	-18.2	25.1*	-6.9
COC(=O)c1ccc(CNC(=O)c2cc(S(=O)(=O)NCc3ccccc3)ccc2C)cc1	.	-1.4	.	.	7.0	.	.	.
COc1ccc(OC)c(CN2C(=O)CN(S(C)(=O)=O)CC2(C)c2nnnn2C2CCCC2)c1 (configuration not stated)	.	.	.	.	-7.8	.	.	.
Cc1cc(O)c(C(C)C)cc1C1(c2cc(C(C)C)c(O)cc2C)OC(=O)c2ccccc21	-0.4	4.8	34.8	0.4	25.1*	-18.3	15.8	-7.0
CCCc1cc(=O)oc2cc(C)cc(OC(C)C(=O)NCc3ccncc3)c12 (configuration not stated)	1.2	15.9	-2.4	-0.1	4.5	0.0	.	.
C=CCNc1nnc(Cc2ccc(F)cc2)c(=O)[nH]1	8.8	3.8	1.8	-0.5	-0.3	-19.8	.	.
Cc1cnc2cc(Cl)ccc2c1SCC(=O)O	-0.3	12.7	28.2	-1.6	-1.7	-22.4	.	.
CCOc1ccc(N2C(=O)CC(SC(=NC)Nc3cccc(OC)c3)C2=O)cc1 (configuration not stated)	-4.4	5.6	4.0	2.9	-1.4	-35.5	.	.
Cc1c(C(=O)N2CCN(C(=O)c3ccco3)CC2)oc2c(Cl)cccc12	2.0	9.1	.	1.8	0.1	-20.6	.	.
COc1cc(C(=O)Nc2scc(-c3ccc(Br)cc3)c2C(=O)O)cc(OC)c1OC	-0.2	-18.5	3.0	0.6	56.2*	-18.9	60.0*	-5.5
Cc1ccc(C(=O)Nc2nc(COc3ccccc3)cs2)s1	12.2	2.0	-6.0	5.9	30.0*	-18.2	22.2	5.9
CC#CC[N+](C)(C)CCCCCCCCCCCC	16.9	17.7	-13.1	-1.5	25.5*	-12.7	28.2*	15.8*
S=C(NCCc1ccccc1)N1CCn2cccc2C1c1cccnc1 (configuration not stated)	-6.7	1.2	1.8	-0.5	32.0*	-14.0	1.5	-3.9
CCOc1ccc(Oc2cc(NC(=O)c3ccco3)cc([N+](=O)[O-])c2)cc1	.	4.6	6.2	0.0	-5.6	2.7	.	.
CCCCCCCCCCCCCCCC[N+](C)(C)CC	-5.2	-11.1	.	5.0	26.2*	-20.2	35.9*	13.8*
NC(=O)C1(N2CCCCC2)CCN(C(=O)c2ccccc2)CC1	2.7	-2.1	25.0	1.6	-7.0	-5.3	.	.
Cc1nc2ccccc2c(=O)n1/N=C/c1ccc([N+](=O)[O-])o1	-1.9	.	6.1	.	.	.	.	.
S=c1nc(-c2ccccc2)n(CCCn2ccnc2)c2c1CCCC2	-9.2	12.1	15.1	-0.2	46.8*	-9.1	45.7*	-1.8
Brc1cc(Br)c2nc3c(cc2c1)CCC3	-17.3	-16.1	5.2	0.4	26.3*	-11.7	71.0*	0.9
CC(C)(C)OC(=O)NCCCCCc1cn([C@@H](CO)C(=O)NCCCCCCCCCCC(=O)N2CCN(C(=O)OC(C)(C)C)CC2)nn1	.	7.3	.	7.9	52.8*	-45.7	34.3*	35.6*
CN(c1ccc(Cl)cc1)c1cc(=O)n(C)c2ccccc12	5.7	-2.6	27.4	1.2	24.6*	0.8	20.1	0.5
SMILES	BJeLR viability	MazEF act	DUSP3 inh	PfHsp40 yeast	PrPC surface inh	PrP 5UTR inh	PrPC TRFRET cf	LD9 cytotox
COc1ccc(-n2ncc3c(N4CCC(C(N)=O)CC4)ncnc32)cc1	0.5	8.0	20.6	-1.0	36.5*	-43.6	29.2*	-3.8
CC1C(OC(=O)CCC(=O)NC(C)(C)CO)O[C@H]2OC3(C)CC[C@H]4[C@H](C)CCC1C24OO3 (some centres not stated)	-0.3	2.4	2.4	121.8*	32.7*	-30.3	33.0*	19.3*
COc1ccc2[nH]c3c(C)c4ccncc4c(C)c3c2c1	101.4*	-10.8	1.7	7.7	34.1*	-2.4	33.7*	41.7*
C=CCNC(=O)c1onc(CSc2ccc(OC)cc2)c1C(=O)O	-6.6	-0.5	16.4	-1.7	36.8*	-21.5	5.3	-6.0
C=CCn1c(O)c(C=Nc2ccc(F)cc2)c(=O)[nH]c1=O	-14.1	8.6	-10.4	-2.0	1.6	4.7	.	.
O=C(C[C@H]1C/C=C\CC[C@H](Cc2ccc(F)cc2)C(=O)O[C@H](c2ccccc2)CNC1=O)N[C@H](CO)Cc1ccccc1	.	2.4	.	-0.6	1.1	17.8	.	.
C[C@H]1C(=O)[C@]23C[C@H]1CC[C@H]2[C@]1(C)[C@@H](O)CC[C@@](C)(C(=O)O)[C@H]1C[C@@H]3O	.	.	.	.	-2.9	.	.	.
C#CCOCCOCCOCCNc1nc(N2CCN(C(=O)[C@H](CCCCN)n3cc(C(N)COC(=O)C(F)(F)F)nn3)CC2)nc(N2CCN(C(=O)[C@H](CCCCN)n3cc(C(N)CC(C)C)nn3)CC2)n1 (some centres not stated)	.	.	11.1	.	.	.	.	.
CC(=O)N=c1sc2nc3ccccc3nc2n1N(C(C)=O)C(C)=O	-6.2	-0.3	14.2	2.3	27.8*	-11.7	37.4*	2.9
O=C(COC(=O)c1cccc(OC(F)F)c1)NCC1CCCO1 (configuration not stated)	.	15.4	.	-0.5	-7.8	-2.6	.	.
COc1ccc(/C=C2/SC(c3ccc(C)cc3)=NC2=O)cc1OC	2.1	-0.7	15.1	1.5	-13.0	-23.1	.	.
CN(C)c1ccc(C(=O)NCc2ccc3c(c2)OCO3)cc1	-13.1	-16.1	12.7	-0.7	-5.2	-7.3	.	.
O=C1CCC[C@H]2C[C@H](NCc3cccc(I)c3)CC[C@]23CCCN13	.	.	.	.	-5.9	.	.	.
COc1cccc(Oc2cn[nH]c2-c2ccc(OC)cc2O)c1	2.3	2.0	18.2	0.6	2.6	-4.1	.	.
Cc1cc(NC(=O)CSc2ccccc2)no1	0.2	-15.9	-0.2	-0.2	4.4	-12.2	.	.
CC(C)Nc1ccc(Nc2ccnc3cc4ccccc4cc23)cc1	44.4	-12.8	16.2	-1.0	-3.5	-22.4	.	.
